Data: PubChem BioAssay AID1159580 (chemical genetic matrix, 2015)
Out of some 5,500 compounds screened, about 2,000 (36%) were called active. Not shown: some 18% with an inconclusive outcome. Cut-off read from the data, not from the text of the source: active = normalized growth mostly below about 0.91 (no sharp cut-off); inconclusive = no clear call, values can overlap the other calls; inactive = mostly above about 0.92. Some of the results follow.

Test: chemical genetic growth profiling, strain panel (AID 1159580);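 note: tested at 20 µM; growth read once vehicle control cultures reached saturation at 30 °C; 1 = growth at the plate median or of vehicle wells; lower values mean less growth of the strain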
Settings: S. cerevisiae deletion strains, growth OD

Measured: normalized growth

NC(=NCCC[C@H](N)C(=O)O)N[N+](=O)[O-]
inactive: locus YAL013W, strain DEP1, hits give low values 0.99 | locus YAL021C, strain ccr4, hits give low values 1.02 | locus YAL026C, strain drs2, hits give low values 1.03 | locus YAL030W, strain snc1, hits give low values 1.02 | locus YBL061C, strain skt5, hits give low values 1.02 | locus YBR009C, strain hhf1, hits give low values 1.02 | locus YBR021W, strain FUR4, hits give low values 0.992 | locus YBR023C, strain chs3, hits give low values 1.02 | locus YBR171W, strain sec66, hits give low values 1.03 | locus YBR229C, strain ROT2, hits give low values 1 | locus YBR231C, strain swc5, hits give low values 1.02 | locus YBR279W, strain paf1, hits give low values 1.02 | locus YCL011C, strain gbp2, hits give low values 1.03 | locus YCL016C, strain dcc1, hits give low values 1.02 | locus YCL029C, strain bik1, hits give low values 0.994 | locus YCL069W, strain vba3, hits give low values 1.01 | locus YCR088W, strain abp1, hits give low values 1.03 | locus YDL005C, strain med2, hits give low values 1.03 | locus YDL035C, strain GPR1, hits give low values 1 | locus YDL040C, strain nat1, hits give low values 1.02 | locus YDL074C, strain BRE1, hits give low values 0.978 | locus YDL101C, strain DUN1, hits give low values 1 | locus YDL134C, strain PPH21, hits give low values 1.01 | locus YDL185W, strain tfp1, hits give low values 1.01 | locus YDL192W, strain arf1, hits give low values 1.01 | locus YDR001C, strain nth1, hits give low values 1.01 | locus YDR069C, strain doa4, hits give low values 1.03 | locus YDR101C, strain arx1, hits give low values 0.946 | locus YDR137W, strain rgp1, hits give low values 1.05 | locus YDR150W, strain NUM1, hits give low values 0.992 | locus YDR159W, strain sac3, hits give low values 0.991 | locus YDR162C, strain NBP2, hits give low values 1.02 | locus YDR195W, strain ref2 1.04 | locus YDR297W, strain sur2, hits give low values 1.02 | locus YDR318W, strain mcm21, hits give low values 1.01 | locus YDR334W, strain swr1, hits give low values 1.02 | locus YDR335W, strain msn5, hits give low values 1.03 | locus YDR388W, hits give low values 1.02 | locus YDR392W, strain spt3, hits give low values 1.03 | locus YDR502C, strain sam2, hits give low values 1.01 | locus YEL003W, strain gim4, hits give low values 1.02 | locus YEL037C, strain rad23, hits give low values 1.03 | locus YEL061C, strain CIN8 (second series), hits give low values 1.01 | locus YEL061C, strain CIN8, hits give low values 0.983 | locus YER015W, strain faa2, hits give low values 1.03 | locus YER016W, strain bim1, hits give low values 1.01 | locus YER110C, hits give low values 1.01 | locus YER111C, strain swi4, hits give low values 1.04 | locus YER155C, strain BEM2 (second series), hits give low values 1.06 | locus YER155C, strain BEM2, hits give low values 1 | locus YER167W, strain BCK2, hits give low values 0.998 | locus YFR010W, strain ubp6, hits give low values 1.03 | locus YGL078C, strain dbp3, hits give low values 1 | locus YGL086W, strain mad1, hits give low values 0.982 | locus YGL167C, strain pmr1, hits give low values 1.02 | locus YGL173C, strain kem1, hits give low values 1.02 | locus YGL227W, strain vid30, hits give low values 1.01 | locus YGL240W, strain doc1, hits give low values 1.04 | locus YGL248W, strain PDE1, hits give low values 1 | locus YGL253W, strain hxk2, hits give low values 1.02 | locus YGR078C, strain PAC10, hits give low values 0.972 | locus YGR135W, strain pre9, hits give low values 1.06 | locus YGR229C, strain SMI1, hits give low values 1.01 | locus YGR252W, strain gcn5, hits give low values 1.07 | locus YHR013C, strain ard1, hits give low values 1.05 | locus YHR027C, strain rpn1, hits give low values 1.02 | locus YHR030C, strain SLT2, hits give low values 0.994 | locus YHR079C, strain IRE1 (second series), hits give low values 1.01 | locus YHR094C, strain hxt1, hits give low values 1.01 | locus YHR129C, strain ARP1, hits give low values 1.01 | locus YHR142W, strain chs7, hits give low values 1.05 | locus YHR200W, strain rpn10, hits give low values 0.996 | locus YIL066C, strain RNR3, hits give low values 1.01 | locus YIL073C, strain SPO22, hits give low values 1.05 | locus YIL125W, strain kgd1, hits give low values 0.999 | locus YIR030C, strain dcg1, hits give low values 1.01 | locus YJL092W, strain hpr5, hits give low values 1.02 | locus YJL095W, strain BCK1 (second series), hits give low values 1.03 | locus YJL095W, strain BCK1, hits give low values 1 | locus YJL115W, strain asf1, hits give low values 1.04 | locus YJL129C, strain trk1, hits give low values 1.05 | locus YJL134W, strain LCB3, hits give low values 1 | locus YJL154C, strain vps35, hits give low values 1.02 | locus YJL164C, strain tpk1, hits give low values 1.02 | locus YJL166W, strain qcr8, hits give low values 1.03 | locus YJL168C, strain set2, hits give low values 0.999
